Source: PubChem BioAssay (EPA / NIEHS)
Inconclusive results are not listed. Active and inactive are the calls of the source. The calls were made as follows, unless noted: active = hit-call score of the fitted dose curve at least 0.9, where 1 is the maximum; inactive = score below 0.9.

How the values were obtained:
[1] = ACEA_ER_80hr: ACEA Biosciences xCELLigence Real-Time Cell Analysis on Estrogen Receptor Agonism for Proliferation (AID 2282667; active = hit-call score of the fitted dose curve at least 0.9, where 1 is the maximum); details: T47D proliferation, impedance (xCELLigence), 80 h
Summary of the method: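 Cell-growth kinetics were measured by impedance in T47D cells treated continuously with compound (top 100 uM final, 1:4 steps, 8 points). Activity at 80 h was scored as signal gain over the DMSO baseline.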

[2] = APR_HepG2_CellCycleArrest_24hr: Apredica 24-hour HepG2 Assay for Cell Cycle Arrest (AID 2282905); details: imaging, actives raise or lower the signal;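 also: cell cycle arrest scored as ratio of 2N to 4N nuclear DNA content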
Summary of the method: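 HepG2, 24 hr dosing, 10-pt 0.39–200 uM in duplicate, 0.5% DMSO. Fixed 3.7% formaldehyde, permeabilized 0.5% Triton X-100, Hoechst 33342 2 ug/mL. Imaged 20x; nuclear DNA content quantified; bidirectional fit vs DMSO.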

[3] = APR_HepG2_NuclearSize_24hr: Apredica 24-hour HepG2 Assay for Nuclear Size (AID 2282907); details: high-content imaging, actives raise or lower the signal
Summary of the method: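 HepG2, 24 hr dosing, 10-pt 0.39–200 uM, duplicates, 0.5% DMSO final; 3.7% formaldehyde fix, 0.5% Triton X-100; Hoechst 33342 nuclear stain; ArrayScan HCS, Cell Cycle analysis → nuclear size; bidirectional fit vs DMSO.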

[4] = APR_HepG2_CellLoss_24hr: Apredica 24-hour HepG2 Assay for Cell Loss (AID 2282908); details: high-content imaging;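 as to AC50: fit in both directions so a hit may be cell loss or gain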
Summary of the method: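 10-pt dose, 0.39–200 uM, n=2/plate; DMSO 0.5% v/v final as negative control. Fix 3.7% formaldehyde 30 min RT, permeabilize 0.5% Triton X-100, stain Hoechst 33342 2 ug/mL, image 20x. Nuclear count, bidirectional fit vs DMSO.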

[5] = APR_HepG2_MicrotubuleCSK_24hr: Apredica 24-hour HepG2 Assay for Microtubule CSK Stabilty (AID 2282909); details: HepG2 microtubule cytoskeleton imaging, actives raise or lower the signal
Summary of the method: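 Human liver HepG2, 24 h dosing, 0.39–200 uM ×10 conc, dup, 0.5% DMSO. 3.7% formaldehyde fix, 0.5% Triton perm, anti-alpha-tubulin (1:200)/Cy5 secondary + Hoechst. HCS imaging, 6 fields/well; gain/loss fit vs DMSO.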

[6] = APR_HepG2_MitoticArrest_24hr: Apredica 24-hour HepG2 Assay for Mitotic Arrest (AID 2282910); details: high-content imaging, actives raise or lower the signal
Summary of the method: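 HepG2 human liver cells were exposed to compounds at 0.39–200 uM (10 concentrations, duplicate) in 0.5% v/v DMSO for 24 hr, then fixed and immunostained for phospho-histone H3 with Hoechst 33342. Mitotic arrest came from HCS fluorescent imaging, fitted bidirectionally against DMSO.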

[7] = APR_HepG2_MitoMass_24hr: Apredica 24-hour HepG2 Assay for Mitochondrial Mass (AID 2282912); details: high-content imaging, actives raise or lower the signal
Summary of the method: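 Mitochondrial mass is read as MitoTracker Red fluorescence intensity from automated imaging, with bidirectional curve fitting relative to DMSO. HepG2 cells received compound (0.39–200 uM, 0.5% DMSO final) for 24 hr and were dye-loaded (250 nM, 30 min) before formaldehyde fixation.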

[8] = APR_HepG2_p53Act_24hr: Apredica 24-hour HepG2 Assay for p53 Activation (AID 2282913); details: high-content imaging, actives raise or lower the signal;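 also: p53 protein immunofluorescence averaged per cell in HepG2 with Hoechst nuclei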
Summary of the method: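 Automated fluorescence imaging quantifies p53 immunostaining in HepG2 cells after a 24 hr exposure (0.39–200 uM, duplicate, 0.5% DMSO). Nuclei are located by Hoechst 33342 staining.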

[9] = APR_HepG2_CellCycleArrest_72hr: Apredica 72-hour HepG2 Assay for Cell Cycle Arrest (AID 2282914); details: high-content imaging, actives raise or lower the signal
Summary of the method: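 Cell cycle arrest in HepG2 was scored from nuclear DNA content after 72 hr compound treatment (0.39–200 uM). Activity, either gain or loss, was fitted against the DMSO baseline.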

[10] = APR_HepG2_CellLoss_72hr: Apredica 72-hour HepG2 Assay for Cell Loss (AID 2282915); details: high-content imaging
Summary of the method: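 HepG2 cells were exposed for 72 hr to compounds at 0.39–200 uM (ten concentrations, duplicate) in 0.5% v/v final DMSO. Nuclei were stained with Hoechst 33342 after 3.7% formaldehyde fixation, imaged at 20x, and counted; fits bidirectional versus DMSO.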

[11] = APR_HepG2_P-H2AX_72hr: Apredica 72-hour HepG2 Assay for H2AX Phosphorylation (AID 2282916); details: imaging, actives raise or lower the signal;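 also: phospho-histone H2A.x immunostain intensity per cell marking DNA damage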
Summary of the method: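 HepG2; cpd 0.39–200 uM ×10 conc, duplicates; 0.5% DMSO; 72 hr. Fix 3.7% formaldehyde 30 min RT, 0.5% Triton X-100 10 min. Anti-phospho-H2A.x 1:200 + Hoechst 2 ug/mL, 60 min RT; ArrayScan imaging.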

[12] = APR_HepG2_MitoMembPot_72hr: Apredica 72-hour HepG2 Assay for Mitochondrial Membrane Potential (AID 2282917); details: imaging, actives raise or lower the signal
Summary of the method: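 HepG2 cells exposed 72 h to compounds at 0.39–200 uM (0.5% v/v DMSO, duplicates); MitoTracker Red CMXRos 250 nM loaded 30 min before 3.7% formaldehyde fixation, imaged by HCS fluorescence. Bidirectional fit versus DMSO.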

[13] = APR_HepG2_MitoticArrest_72hr: Apredica 72-hour HepG2 Assay for Mitotic Arrest (AID 2282918); details: high-content imaging, actives raise or lower the signal
Summary of the method: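 Mitotic arrest in HepG2 is scored from phospho-histone H3 staining after 72 hr dosing across 0.39–200 uM, with DMSO at 0.5% v/v. Nuclei are identified by Hoechst 33342 and fluorescence intensity is quantified per cell.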

[14] = APR_HepG2_MicrotubuleCSK_72hr: Apredica 72-hour HepG2 Assay for Microtubule CSK Stabilty (AID 2282919); details: HepG2 microtubule cytoskeleton, high-content imaging, actives raise or lower the signal
Summary of the method: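 HepG2 human liver cells were dosed for 72 h at ten concentrations from 0.39 to 200 uM in duplicate (0.5% v/v DMSO final). Fixed, permeabilized cells were immunostained for alpha-tubulin (Cy5) with a Hoechst counterstain and imaged at 20x.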

[15] = APR_HepG2_P-H2AX_24hr: Apredica 24-hour HepG2 Assay for H2AX Phosphorylation (AID 2282920); details: high-content imaging, actives raise or lower the signal
Summary of the method: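 Signal comes from a FITC-labeled secondary detecting phospho-histone H2A.x in fixed HepG2 cells, quantified by automated imaging at 20x. Dosing ran 24 hr across 0.39–200 uM with 0.5% v/v DMSO.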

[16] = APR_HepG2_StressKinase_72hr: Apredica 72-hour HepG2 Assay for Stress Kinase (AID 2282921); details: HepG2 stress kinase (phospho-c-Jun) imaging, actives raise or lower the signal
Summary of the method: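 Dose 0.39–200 uM (10 pts, duplicate), 0.5% DMSO; 72 h; fix 3.7% formaldehyde 30 min RT; Triton permeabilize; anti-phospho-c-Jun/Cy3 + Hoechst 60 min RT; image 20x; fit gain/loss vs DMSO.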

[17] = APR_HepG2_StressKinase_24hr: Apredica 24-hour HepG2 Assay for Stress Kinase (AID 2282922); details: HepG2 stress kinase (phospho-c-Jun) imaging, actives raise or lower the signal
Summary of the method: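 HepG2 cells exposed 24 hr to compound at 0.39–200 uM (10 concentrations, duplicate), 0.5% v/v DMSO final. Fixed in 3.7% formaldehyde, permeabilized with Triton X-100, immunolabeled for phospho-c-Jun with Hoechst 33342; HCS fluorescence imaging, bidirectional fit versus DMSO.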

[18] = APR_HepG2_p53Act_72hr: Apredica 72-hour HepG2 Assay for p53 Activation (AID 2282923); details: high-content imaging, actives raise or lower the signal;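 also: average cellular p53 protein immunofluorescence intensity in HepG2 cells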
Summary of the method: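 10-pt conc. 0.39–200 uM, duplicate, 0.5% DMSO; 72 hr exposure; 3.7% formaldehyde fix, 0.5% Triton perm; sheep anti-p53/Cy5 + Hoechst; ArrayScan 20x, 6 images/well; gain/loss fit vs DMSO.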

[19] = APR_HepG2_MitoMass_72hr: Apredica 72-hour HepG2 Assay for Mitochondrial Mass (AID 2282924); details: high-content imaging, actives raise or lower the signal;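 also: MitoTracker Red CMXRos stain intensity per cell imaged as mitochondrial mass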
Summary of the method: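 HepG2 cells were exposed for 72 hr to compounds at 0.39–200 uM (ten concentrations, duplicate, 0.5% v/v DMSO final). Live cells were stained with 250 nM MitoTracker Red CMXRos for 30 min, then fixed in 3.7% formaldehyde and imaged by HCS fluorescence.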

[20] = APR_HepG2_MitoMembPot_24hr: Apredica 24-hour HepG2 Assay for Mitochondrial Membrane Potential (AID 2282911); details: imaging, actives raise or lower the signal
Summary of the method: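 Human hepatoma HepG2 cultures received ten compound concentrations up to 200 uM for 24 hr. Membrane-potential dye signal, captured by automated fluorescence microscopy, was scored for gain or loss against DMSO controls.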

Measured: AC50

O=C(O)c1ccc2c(c1)nc(C(=O)NC1CCN(C3CC3)CC1)n2Cc1cc(-c2ccc(Cl)s2)on1
inactive: [1] | [2] | [3] | [4] | [5] | [6] | [7] | [8] | [9] | [10] | [11] | [12] | [13] | [14] | [15] | [16] | [17] | [18] | [19]

Cn1c(=O)c2[nH]cnc2n(C)c1=O
inactive: [1] | [2] | [3] | [4] | [5] | [6] | [7] | [8] | [9] | [10] | [11] | [12] | [13] | [14] | [15] | [16] | [17] | [18] | [19]

CCCCOC(=O)c1ccccc1
inactive: [1] | [2] | [3] | [4] | [5] | [6] | [7] | [8] | [9] | [10] | [11] | [12] | [13] | [14] | [15] | [16] | [17] | [18] | [19]

OCC(CO)(CO)CO
inactive: [1] | [2] | [3] | [4] | [5] | [6] | [20] | [7] | [9] | [10] | [11] | [12] | [13] | [14] | [15] | [16] | [17] | [19]

COc1cc(C(C)C)c2c(c1)S(=O)(=O)N(COc1cc(=O)n3cccc(OCCN4CCCCC4)c3n1)C2=O
active: [2] 17.7 µM | [4] 24.2 µM | [5] 15.8 µM | [6] 24 µM | [20] 26.4 µM | [7] 29.1 µM | [10] 23.1 µM | [15] 10.7 µM
inactive: [1] | [3] | [9] | [11] | [12] | [13] | [14] | [16] | [17] | [19]

c1ccc2cc3ccccc3cc2c1
active: [2] 106 µM | [4] 100 µM | [9] 110 µM | [10] 139 µM | [11] 112 µM | [15] 107 µM
inactive: [1] | [3] | [5] | [6] | [20] | [7] | [8] | [16] | [17] | [18]

CCCCC(CC)C(=O)OCCOCCOCCOC(=O)C(CC)CCCC (stereo not drawn)
inactive: [1] | [2] | [3] | [4] | [5] | [6] | [7] | [8] | [11] | [12] | [14] | [15] | [16] | [17] | [18] | [19]
active: [9] 79.2 µM | [10] 89.8 µM | [13] 91.2 µM
